Source: publication PMC11006913
Numbering of substitutions follows the chain as printed.

Assays:
Assay in all cases: PBM; 200 nM protein, PBS
Conditions in all cases: dsDNA, one strand shown
[1] = molecular target: HOXB9 (Homo sapiens, UniProt P17482 171-250, T197M)
[2] = molecular target: HOXC9 (Homo sapiens, UniProt P31274 178-260, K195R)
[3] = molecular target: HOXC10 (Homo sapiens, UniProt Q9NYD6 254-340)
[4] = molecular target: HOXB9 (Homo sapiens, UniProt P17482 171-250)
[5] = molecular target: HOXC9 (Homo sapiens, UniProt P31274 178-260)
[6] = molecular target: HOXD13 (Homo sapiens, UniProt P35453 263-343, T313R)
[7] = molecular target: HOXC9 (Homo sapiens, UniProt P31274 178-260, R193K)
[8] = molecular target: HOXD13 (Homo sapiens, UniProt P35453 263-343)
[9] = molecular target: HOXC10 (Homo sapiens, UniProt Q9NYD6 254-340, K271E)
[10] = molecular target: HOXD13 (Homo sapiens, UniProt P35453 263-343, T313A)
[11] = molecular target: HOXB9 (Homo sapiens, UniProt P17482 171-250, R186Q)
[12] = molecular target: HOXC9 (Homo sapiens, UniProt P31274 178-260, R222W)
[13] = molecular target: HOXA2 (Homo sapiens, UniProt O43364 129-215, R185T)
[14] = molecular target: HOXA2 (Homo sapiens, UniProt O43364 129-215, R185K)
[15] = molecular target: HOXA2 (Homo sapiens, UniProt O43364 129-215, Y150S)
[16] = molecular target: HOXA2 (Homo sapiens, UniProt O43364 129-215)
[17] = molecular target: T1, PAX4 (Homo sapiens, UniProt O43316 9-242, R200K)
T1 sequence: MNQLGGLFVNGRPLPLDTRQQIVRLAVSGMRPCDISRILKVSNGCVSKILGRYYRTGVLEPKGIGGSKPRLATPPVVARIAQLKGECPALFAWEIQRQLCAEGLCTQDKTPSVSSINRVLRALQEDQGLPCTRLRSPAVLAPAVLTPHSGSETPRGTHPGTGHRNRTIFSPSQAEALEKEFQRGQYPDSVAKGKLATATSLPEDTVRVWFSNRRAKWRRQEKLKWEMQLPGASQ

[18] = molecular target: T2, PAX4 (Homo sapiens, UniProt O43316 9-242)
T2 sequence: T1 sequence with K192R

[19] = molecular target: ALX3 (Homo sapiens, UniProt O95076 139-225, N203Q)
[20] = molecular target: T3, PAX4 (Homo sapiens, UniProt O43316 9-242, R200Q)
T3 sequence: T1 sequence with K192Q

[21] = molecular target: T4, PAX4 (Homo sapiens, UniProt O43316 9-242, F177V)
T4 sequence: T1 sequence with F169V, K192R

[22] = molecular target: ALX3 (Homo sapiens, UniProt O95076 139-225)
[23] = molecular target: T5, PAX4 (Homo sapiens, UniProt O43316 9-242, F177Y)
T5 sequence: T1 sequence with F169Y, K192R

[24] = molecular target: ALX3 (Homo sapiens, UniProt O95076 139-225, L168Q)
[25] = molecular target: ALX3 (Homo sapiens, UniProt O95076 139-225, L168V)
[26] = molecular target: T6, PAX4 (Homo sapiens, UniProt O43316 9-242, R227W)
T6 sequence: T1 sequence with K192R, R219W

[27] = molecular target: ALX3 (Homo sapiens, UniProt O95076 139-225, N203S)
[28] = molecular target: VAX1 (Homo sapiens, UniProt Q5SQQ9 86-172)
[29] = molecular target: VAX1 (Homo sapiens, UniProt Q5SQQ9 86-172, T142I)
[30] = molecular target: VAX1 (Homo sapiens, UniProt Q5SQQ9 86-172, K157R)
VAX1 (Homo sapiens, UniProt Q5SQQ9 86-172, K157R), sequence (Q5SQQ9 86-172 K157R): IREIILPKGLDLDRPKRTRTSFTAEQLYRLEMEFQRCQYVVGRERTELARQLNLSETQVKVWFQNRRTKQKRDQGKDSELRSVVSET

HOXC9 (Homo sapiens, UniProt P31274 178-260, R193K), sequence (P31274 178-260 R193K): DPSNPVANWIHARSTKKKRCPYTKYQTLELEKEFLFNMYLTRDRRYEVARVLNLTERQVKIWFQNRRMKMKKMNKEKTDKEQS
HOXB9 (Homo sapiens, UniProt P17482 171-250), sequence (P17482 171-250): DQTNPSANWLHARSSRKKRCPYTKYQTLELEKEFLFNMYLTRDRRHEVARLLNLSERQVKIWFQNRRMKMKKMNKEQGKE
HOXC9 (Homo sapiens, UniProt P31274 178-260, K195R), sequence (P31274 178-260 K195R): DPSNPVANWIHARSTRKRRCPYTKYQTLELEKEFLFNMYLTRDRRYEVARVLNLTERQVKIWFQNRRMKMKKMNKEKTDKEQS
HOXC10 (Homo sapiens, UniProt Q9NYD6 254-340, K271E), sequence (Q9NYD6 254-340 K271E): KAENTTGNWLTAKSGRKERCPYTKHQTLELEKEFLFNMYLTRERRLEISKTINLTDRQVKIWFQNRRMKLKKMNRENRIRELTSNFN
HOXB9 (Homo sapiens, UniProt P17482 171-250, R186Q), sequence (P17482 171-250 R186Q): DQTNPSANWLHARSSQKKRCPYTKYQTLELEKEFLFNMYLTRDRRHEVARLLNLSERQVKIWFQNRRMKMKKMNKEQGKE
HOXB9 (Homo sapiens, UniProt P17482 171-250, T197M), sequence (P17482 171-250 T197M): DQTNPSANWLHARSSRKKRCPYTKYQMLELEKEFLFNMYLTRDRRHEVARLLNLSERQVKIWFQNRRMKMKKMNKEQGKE
HOXC9 (Homo sapiens, UniProt P31274 178-260), sequence (P31274 178-260): as the sequence (P31274 178-260 R193K) above, with K16R counted along it
HOXC10 (Homo sapiens, UniProt Q9NYD6 254-340), sequence (Q9NYD6 254-340): as the sequence (Q9NYD6 254-340 K271E) above, with E18K counted along it
HOXC9 (Homo sapiens, UniProt P31274 178-260, R222W), sequence (P31274 178-260 R222W): as the sequence (P31274 178-260 R193K) above, with K16R, R45W counted along it
HOXA2 (Homo sapiens, UniProt O43364 129-215), sequence (O43364 129-215): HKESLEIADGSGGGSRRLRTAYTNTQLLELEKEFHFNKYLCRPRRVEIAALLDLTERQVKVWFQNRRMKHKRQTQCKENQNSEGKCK
HOXD13 (Homo sapiens, UniProt P35453 263-343, T313A), sequence (P35453 263-343 T313A): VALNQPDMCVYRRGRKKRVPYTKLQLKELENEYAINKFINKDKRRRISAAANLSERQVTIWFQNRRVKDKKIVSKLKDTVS
HOXD13 (Homo sapiens, UniProt P35453 263-343, T313R), sequence (P35453 263-343 T313R): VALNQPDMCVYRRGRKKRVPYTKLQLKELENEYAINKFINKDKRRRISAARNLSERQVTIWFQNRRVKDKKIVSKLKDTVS
HOXA2 (Homo sapiens, UniProt O43364 129-215, Y150S), sequence (O43364 129-215 Y150S): as the sequence (O43364 129-215) above, with Y22S counted along it
HOXA2 (Homo sapiens, UniProt O43364 129-215, R185T), sequence (O43364 129-215 R185T): as the sequence (O43364 129-215) above, with R57T counted along it
HOXD13 (Homo sapiens, UniProt P35453 263-343), sequence (P35453 263-343): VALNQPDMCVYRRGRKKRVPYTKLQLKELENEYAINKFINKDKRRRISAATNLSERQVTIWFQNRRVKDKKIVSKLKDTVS
HOXA2 (Homo sapiens, UniProt O43364 129-215, R185K), sequence (O43364 129-215 R185K): as the sequence (O43364 129-215) above, with R57K counted along it
VAX1 (Homo sapiens, UniProt Q5SQQ9 86-172, T142I), sequence (Q5SQQ9 86-172 T142I): as the sequence (Q5SQQ9 86-172 K157R) above, with T57I, R72K counted along it
ALX3 (Homo sapiens, UniProt O95076 139-225), sequence (O95076 139-225): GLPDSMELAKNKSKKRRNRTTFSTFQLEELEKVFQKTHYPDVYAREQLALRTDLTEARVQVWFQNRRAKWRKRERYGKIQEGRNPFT
ALX3 (Homo sapiens, UniProt O95076 139-225, N203S), sequence (O95076 139-225 N203S): as the sequence (O95076 139-225) above, with N65S counted along it
ALX3 (Homo sapiens, UniProt O95076 139-225, N203Q), sequence (O95076 139-225 N203Q): as the sequence (O95076 139-225) above, with N65Q counted along it
VAX1 (Homo sapiens, UniProt Q5SQQ9 86-172), sequence (Q5SQQ9 86-172): as the sequence (Q5SQQ9 86-172 K157R) above, with R72K counted along it
ALX3 (Homo sapiens, UniProt O95076 139-225, L168Q), sequence (O95076 139-225 L168Q): as the sequence (O95076 139-225) above, with L30Q counted along it
ALX3 (Homo sapiens, UniProt O95076 139-225, L168V), sequence (O95076 139-225 L168V): as the sequence (O95076 139-225) above, with L30V counted along it

Question: Which binding signal [1] does the source give for TCGTTAAA here?
Answer: 9.96 upbm affinity estimate (log intensity, higher = more binding, comparable within an allelic series)

Question: What about the binding signal [2] of the same sequence?
Answer: 12.5 upbm affinity estimate (log intensity, higher = more binding, comparable within an allelic series)

Question: What about the binding signal [3] of the same sequence?
Answer: 12.4 upbm affinity estimate (log intensity, higher = more binding, comparable within an allelic series)

Question: And the binding signal [4]?
Answer: 11.7 upbm affinity estimate (log intensity, higher = more binding, comparable within an allelic series)

Question: What about the binding signal [5] of the same sequence?
Answer: 12.7 upbm affinity estimate (log intensity, higher = more binding, comparable within an allelic series)

Question: What about the binding signal [6] of the same sequence?
Answer: 10.8 upbm affinity estimate (log intensity, higher = more binding, comparable within an allelic series)

Question: What about the binding signal [7] of the same sequence?
Answer: 12.4 upbm affinity estimate (log intensity, higher = more binding, comparable within an allelic series)

Question: What about the binding signal [8] of the same sequence?
Answer: 12 upbm affinity estimate (log intensity, higher = more binding, comparable within an allelic series)

Question: What about the binding signal [9] of the same sequence?
Answer: 12.1 upbm affinity estimate (log intensity, higher = more binding, comparable within an allelic series)

Question: What about the binding signal [10] of the same sequence?
Answer: 11.7 upbm affinity estimate (log intensity, higher = more binding, comparable within an allelic series)

Question: And the binding signal [11]?
Answer: 11.3 upbm affinity estimate (log intensity, higher = more binding, comparable within an allelic series)

Question: And the binding signal [12]?
Answer: 10.9 upbm affinity estimate (log intensity, higher = more binding, comparable within an allelic series)

Question: How did the binding signal [1] turn out when CCCTCACC was run?
Answer: 8.63 upbm affinity estimate (log intensity, higher = more binding, comparable within an allelic series)

Question: And the binding signal [2]?
Answer: 9.5 upbm affinity estimate (log intensity, higher = more binding, comparable within an allelic series)

Question: And the binding signal [3]?
Answer: 9.97 upbm affinity estimate (log intensity, higher = more binding, comparable within an allelic series)

Question: What about the binding signal [4] of the same sequence?
Answer: 8.28 upbm affinity estimate (log intensity, higher = more binding, comparable within an allelic series)

Question: What about the binding signal [5] of the same sequence?
Answer: 9.44 upbm affinity estimate (log intensity, higher = more binding, comparable within an allelic series)

Question: What about the binding signal [7] of the same sequence?
Answer: 9.56 upbm affinity estimate (log intensity, higher = more binding, comparable within an allelic series)

Question: What about the binding signal [9] of the same sequence?
Answer: 9.96 upbm affinity estimate (log intensity, higher = more binding, comparable within an allelic series)

Question: What about the binding signal [11] of the same sequence?
Answer: 8.43 upbm affinity estimate (log intensity, higher = more binding, comparable within an allelic series)

Question: And the binding signal [12]?
Answer: 9.7 upbm affinity estimate (log intensity, higher = more binding, comparable within an allelic series)

Question: What does the source list for CTCGTAAA?
Answer: binding signal [1]: 9.72 upbm affinity estimate (log intensity, higher = more binding, comparable within an allelic series); binding signal [2]: 12.6 upbm affinity estimate (log intensity, higher = more binding, comparable within an allelic series); binding signal [3]: 12.6 upbm affinity estimate (log intensity, higher = more binding, comparable within an allelic series); binding signal [4]: 12 upbm affinity estimate (log intensity, higher = more binding, comparable within an allelic series); binding signal [5]: 12.9 upbm affinity estimate (log intensity, higher = more binding, comparable within an allelic series); binding signal [6]: 11.3 upbm affinity estimate (log intensity, higher = more binding, comparable within an allelic series); binding signal [7]: 12.7 upbm affinity estimate (log intensity, higher = more binding, comparable within an allelic series); binding signal [8]: 12.7 upbm affinity estimate (log intensity, higher = more binding, comparable within an allelic series); binding signal [9]: 11.9 upbm affinity estimate (log intensity, higher = more binding, comparable within an allelic series); binding signal [10]: 12.6 upbm affinity estimate (log intensity, higher = more binding, comparable within an allelic series); binding signal [11]: 11.4 upbm affinity estimate (log intensity, higher = more binding, comparable within an allelic series); binding signal [12]: 11.1 upbm affinity estimate (log intensity, higher = more binding, comparable within an allelic series)

Question: CCTAGGGC was tested. Which binding signal [1] did it give?
Answer: 8.55 upbm affinity estimate (log intensity, higher = more binding, comparable within an allelic series)

Question: And the binding signal [2]?
Answer: 9.6 upbm affinity estimate (log intensity, higher = more binding, comparable within an allelic series)

Question: What about the binding signal [13] of the same sequence?
Answer: 6.96 upbm affinity estimate (log intensity, higher = more binding, comparable within an allelic series)

Question: What about the binding signal [4] of the same sequence?
Answer: 8.37 upbm affinity estimate (log intensity, higher = more binding, comparable within an allelic series)

Question: What about the binding signal [5] of the same sequence?
Answer: 9.6 upbm affinity estimate (log intensity, higher = more binding, comparable within an allelic series)

Question: And the binding signal [7]?
Answer: 9.53 upbm affinity estimate (log intensity, higher = more binding, comparable within an allelic series)

Question: And the binding signal [14]?
Answer: 10.4 upbm affinity estimate (log intensity, higher = more binding, comparable within an allelic series)

Question: What about the binding signal [11] of the same sequence?
Answer: 8.47 upbm affinity estimate (log intensity, higher = more binding, comparable within an allelic series)

Question: What about the binding signal [12] of the same sequence?
Answer: 9.68 upbm affinity estimate (log intensity, higher = more binding, comparable within an allelic series)

Question: What about the binding signal [15] of the same sequence?
Answer: 10.4 upbm affinity estimate (log intensity, higher = more binding, comparable within an allelic series)

Question: What about the binding signal [16] of the same sequence?
Answer: 6.98 upbm affinity estimate (log intensity, higher = more binding, comparable within an allelic series)

Question: Which binding signal [1] does the source give for AGGCCCCC here?
Answer: 8.34 upbm affinity estimate (log intensity, higher = more binding, comparable within an allelic series)

Question: What about the binding signal [17] of the same sequence?
Answer: 9.04 upbm affinity estimate (log intensity, higher = more binding, comparable within an allelic series)

Question: And the binding signal [18]?
Answer: 9.05 upbm affinity estimate (log intensity, higher = more binding, comparable within an allelic series)

Question: And the binding signal [13]?
Answer: 7.07 upbm affinity estimate (log intensity, higher = more binding, comparable within an allelic series)

Question: What about the binding signal [4] of the same sequence?
Answer: 8.29 upbm affinity estimate (log intensity, higher = more binding, comparable within an allelic series)

Question: What about the binding signal [19] of the same sequence?
Answer: 7.63 upbm affinity estimate (log intensity, higher = more binding, comparable within an allelic series)

Question: And the binding signal [20]?
Answer: 9.09 upbm affinity estimate (log intensity, higher = more binding, comparable within an allelic series)

Question: What about the binding signal [14] of the same sequence?
Answer: 9.91 upbm affinity estimate (log intensity, higher = more binding, comparable within an allelic series)

Question: And the binding signal [21]?
Answer: 8.99 upbm affinity estimate (log intensity, higher = more binding, comparable within an allelic series)

Question: What about the binding signal [22] of the same sequence?
Answer: 7.61 upbm affinity estimate (log intensity, higher = more binding, comparable within an allelic series)

Question: And the binding signal [23]?
Answer: 8.97 upbm affinity estimate (log intensity, higher = more binding, comparable within an allelic series)

Question: What about the binding signal [24] of the same sequence?
Answer: 7.47 upbm affinity estimate (log intensity, higher = more binding, comparable within an allelic series)

Question: And the binding signal [11]?
Answer: 8.32 upbm affinity estimate (log intensity, higher = more binding, comparable within an allelic series)

Question: What about the binding signal [25] of the same sequence?
Answer: 7.5 upbm affinity estimate (log intensity, higher = more binding, comparable within an allelic series)

Question: And the binding signal [26]?
Answer: 9.06 upbm affinity estimate (log intensity, higher = more binding, comparable within an allelic series)

Question: What about the binding signal [15] of the same sequence?
Answer: 10.2 upbm affinity estimate (log intensity, higher = more binding, comparable within an allelic series)

Question: And the binding signal [27]?
Answer: 7.61 upbm affinity estimate (log intensity, higher = more binding, comparable within an allelic series)

Question: What about the binding signal [16] of the same sequence?
Answer: 7.21 upbm affinity estimate (log intensity, higher = more binding, comparable within an allelic series)

Question: What does the source list for CTGCTCCC?
Answer: binding signal [1]: 8.68 upbm affinity estimate (log intensity, higher = more binding, comparable within an allelic series); binding signal [3]: 10.1 upbm affinity estimate (log intensity, higher = more binding, comparable within an allelic series); binding signal [4]: 8.67 upbm affinity estimate (log intensity, higher = more binding, comparable within an allelic series); binding signal [9]: 10.1 upbm affinity estimate (log intensity, higher = more binding, comparable within an allelic series); binding signal [28]: 7.16 upbm affinity estimate (log intensity, higher = more binding, comparable within an allelic series); binding signal [11]: 8.65 upbm affinity estimate (log intensity, higher = more binding, comparable within an allelic series); binding signal [29]: 7.2 upbm affinity estimate (log intensity, higher = more binding, comparable within an allelic series); binding signal [30]: 7.01 upbm affinity estimate (log intensity, higher = more binding, comparable within an allelic series)
